Reference: PubChem BioAssay (NCI)
Several values for one entry are separate records, joined by “and”; a condition that tells them apart may be missing. Equal values may be shown once. About 83,000 compounds went through this panel and 20% of them were active in at least one assay; those are over-represented in the sample as a whole.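 Activity criterion: percent growth below 10, measured after cells in 96-well plates were exposed to a single compound concentration for 48 hours.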 Activity calls are given as the source filed them.

Legend:
Assay in all cases: NCI-60 one-dose screen, 48 h (100 = growth as untreated, 0 = no growth, -100 = all killed)
Settings in all cases: 10 µM
MOLT-4 leukemia = system: MOLT-4 leukemia
SR leukemia = system: SR leukemia
RPMI-8226 leukemia = system: RPMI-8226 leukemia
OVCAR-5 ovarian = system: OVCAR-5 ovarian
OVCAR-4 ovarian = system: OVCAR-4 ovarian
SK-OV-3 ovarian = system: SK-OV-3 ovarian
OVCAR-3 ovarian = system: OVCAR-3 ovarian
HS 578T breast = system: HS 578T breast
IGROV1 ovarian = system: IGROV1 ovarian
OVCAR-8 ovarian = system: OVCAR-8 ovarian

Measured: growth

O=C1C(=O)c2ccccc2-c2ccccc21
active: MOLT-4 leukemia -26.9% | SR leukemia 0.843% | RPMI-8226 leukemia -32.7% | OVCAR-5 ovarian -63.8% | OVCAR-4 ovarian -100% | OVCAR-3 ovarian -91% | HS 578T breast -20.1%
inactive: SK-OV-3 ovarian 93.7%

COC12C(COC(N)=O)C3=C(C(=O)C(C)=C(N)C3=O)N1CC1C2N1C (stereo not drawn)
inactive: RPMI-8226 leukemia 51.7% | OVCAR-5 ovarian 67.5% | OVCAR-4 ovarian 70.5% | SK-OV-3 ovarian 54.7% | IGROV1 ovarian 24.4% | OVCAR-3 ovarian 79.2% | HS 578T breast 67.1%
active: MOLT-4 leukemia 7.02% | SR leukemia 4.38%

Oc1ccccc1-c1ccccc1
inactive: MOLT-4 leukemia 90.1% and 93.8% | SR leukemia 92% and 87.9% | RPMI-8226 leukemia 98.7% and 93.2% | OVCAR-8 ovarian 100% and 98% | OVCAR-5 ovarian 105% and 109% | OVCAR-4 ovarian 108% and 104% | SK-OV-3 ovarian 92.2% and 102% | OVCAR-3 ovarian 103% and 116% | HS 578T breast 104% and 120%

CC(=O)[O][Hg][c]1c(C)c(C)cc(C)c1C
active: MOLT-4 leukemia -5.69% | SR leukemia -27.6% | RPMI-8226 leukemia 7.45% | OVCAR-5 ovarian -9.8% | OVCAR-4 ovarian -93.2% | OVCAR-3 ovarian -93.6% | HS 578T breast -1.53%
inactive: OVCAR-8 ovarian 15.3% | SK-OV-3 ovarian 97.5%

[Cl][Hg][c]1ccc2ccccc2c1
active: MOLT-4 leukemia -1.79% | SR leukemia -38% | RPMI-8226 leukemia -11.1% | OVCAR-5 ovarian -13.7% | OVCAR-4 ovarian -89.7% | SK-OV-3 ovarian 2.89% | IGROV1 ovarian -76.6% | OVCAR-3 ovarian -97.8% | HS 578T breast 2.36%

C#CC1(O)CCC(C(C)(C)C)CC1 (stereo not drawn)
inactive: MOLT-4 leukemia 114% | SR leukemia 113% | RPMI-8226 leukemia 102% | OVCAR-5 ovarian 105% | OVCAR-4 ovarian 116% | SK-OV-3 ovarian 119% | OVCAR-3 ovarian 103%

ClCc1ccc2ccccc2n1
inactive: MOLT-4 leukemia 81.3% | SR leukemia 88.2% | RPMI-8226 leukemia 98.6% | OVCAR-5 ovarian 83.4% | OVCAR-4 ovarian 101% | SK-OV-3 ovarian 113% | OVCAR-3 ovarian 99% | HS 578T breast 97.4%

CC/C(=C/c1ccc(OC)cc1OC)[N+](=O)[O-]
active: MOLT-4 leukemia 6.34% | SR leukemia 2.47% | RPMI-8226 leukemia -7.24%
inactive: OVCAR-8 ovarian 18.4% | OVCAR-5 ovarian 35.9% | OVCAR-4 ovarian 93.7% | SK-OV-3 ovarian 124% | IGROV1 ovarian 39.6% | OVCAR-3 ovarian 58.7% | HS 578T breast 77.6%

COc1cc([C@@H]2c3cc4c(c(O)c3C[C@H]3COC(=O)[C@@H]32)OCO4)cc(OC)c1OC
inactive: OVCAR-8 ovarian 16.4% | OVCAR-5 ovarian 32.8% | OVCAR-4 ovarian 49.9%
active: MOLT-4 leukemia -30.2% | SR leukemia -3.92% | RPMI-8226 leukemia -53.3% | SK-OV-3 ovarian -0.464% | OVCAR-3 ovarian -48.9% | HS 578T breast -10.6%

COc1cc(/C=C/[N+](=O)[O-])cc(OC)c1OC
inactive: OVCAR-5 ovarian 23% | OVCAR-4 ovarian 34.2% | SK-OV-3 ovarian 89.9%
active: MOLT-4 leukemia 8.23% | SR leukemia -17.7% | RPMI-8226 leukemia -27.6% | OVCAR-8 ovarian 1.78% | IGROV1 ovarian -22% | OVCAR-3 ovarian -30.9% | HS 578T breast 8.36%

CC(C)C1(NC(=O)C2CC3c4cccc5[nH]cc(c45)CC3N(C)C2)OC2(O)C3CCCN3C(=O)C(Cc3ccccc3)N2C1=O (stereo not drawn)
inactive: MOLT-4 leukemia 65.8% | SR leukemia 87.8% | RPMI-8226 leukemia 108% | OVCAR-5 ovarian 72.2% | OVCAR-4 ovarian 70.9% | SK-OV-3 ovarian 116% | OVCAR-3 ovarian 116% | HS 578T breast 99.5%

CC1CCC2(OC1)OC1C(O)C3C4CCC5CC(OC6OC(CO)C(OC7OC(CO)C(O)C(OC8OCC(O)C(O)C8O)C7OC7OC(CO)C(O)C(OC8OC(CO)C(O)C(O)C8O)C7O)C(O)C6O)C(O)CC5(C)C4CCC3(C)C1C2C (stereo not drawn)
inactive: MOLT-4 leukemia 28.8%
active: SR leukemia 9.36% | RPMI-8226 leukemia -47.1% | OVCAR-5 ovarian -62.6% | OVCAR-4 ovarian -66.7% | SK-OV-3 ovarian -35.8% | OVCAR-3 ovarian -83.1%

Cc1cc(C)c(C[N+](C)(C)C)c(C)c1C
inactive: OVCAR-5 ovarian 10.1% | OVCAR-3 ovarian 11.4%
active: MOLT-4 leukemia 3.91% | SR leukemia 7.44% | RPMI-8226 leukemia -18.4% | OVCAR-8 ovarian 6.43% | OVCAR-4 ovarian 8.09% | SK-OV-3 ovarian 7.37% | IGROV1 ovarian 7.5% | HS 578T breast 0.977%
